Screening data: PubChem, SRMLSC
The list is not random: actives were taken first. Their share in the collection is about 6.3%.
Spn DPM-DC inh – inhibitors of Streptococcus pneumoniae diphosphomevalonate decarboxylase. actives 0.49% (n = 65,000). purified DPM-DC, PK/LDH coupled NADH fluorescence. calls only at 10 µM;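 active means the 320 compounds with the highest percent inhibition in the single-dose primary screen, excluding strongly autofluorescent ones, cut at about 32% in these data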;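 further: kinetic rate of NADH fluorescence loss reporting ADP formed by the decarboxylase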
A340 absorber – absorbance at 340 nm | compound absorbance at 340 nm, fold over control | 65,000 tested, under 10 active | AID 708 | fold change at 10 µM;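 active means at 10 µM dose, initial 340 nm absorbance at least 2 fold that of control wells; inactive means change under 2 fold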;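 further: initial absorbance extrapolated from kinetic A340 decline of NADH oxidation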
PMK inhibit – blocks S. pneumoniae phosphomevalonate kinase | inhibition, % at 10 µM | actives 0.49% (n = 65,000) | purified PMK, PK/LDH-coupled NADH absorbance 340 nm;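 active means top-ranked compounds by inhibition in the single 10 µM screen, taking a fixed number of the strongest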;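 further: 0% = full reaction with DMSO carrier and 100% = background rate without enzyme reaction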
NADH coupling – inhibition of NAD/NADH coupling enzymes, library profiling; coupled PK/LDH NADH assays, four targets; IC50, µM (titrated, usually from 10 µM), for the others: top-dose inhibition; actives 0.02% (n = 65,000);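 active means single-dose screening hits from any of four coupled enzyme assays that gave an IC50 when retested across doses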;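 further: the DPM-DC format reads NADH fluorescence rather than 340 nm absorbance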
Spn MK inh – inhibitors of Streptococcus pneumoniae mevalonate kinase | purified MK, PK/LDH-coupled NADH absorbance 340 nm | inhibition, % at 10 µM | actives 0.48% (n = 65,000);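 active means ranked among the strongest by inhibition in the single 10 µM screen, a fixed top-ranked set picked for dose follow-up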
Fluor 339 460 – intrinsic fluorescence of library compounds, ex339/em460 – biochemical, MLSMR library, data from DPM-DC assay, artefact control, profiling panel; fluorescence fold increase at 10 µM; actives 5.5% (n = 65,000); compound autofluorescence, ex339/em460 nm, NADH buffer; stronger effect = higher value; 1 = no-compound wells, NADH background; AID 709;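 active means at 10 µM, mean starting fluorescence two-fold or more over control wells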;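 further: signal is the first read of a kinetic run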
* hit, by the source's call.

Screening CCN(CC)C(=O)C1CCCN(Cc2ccccc2C(F)(F)F)C1 (stereo not drawn) returned Spn DPM-DC inh inactive, A340 absorber 1.02, PMK inhibit 0.0, NADH coupling 15.0%, Spn MK inh 45.0* and Fluor 339 460 1.06.
For C=CCOC(=O)COc1ccc2c(C)c(CC)c(=O)oc2c1 the results were A340 absorber 1.08, PMK inhibit 7.0, NADH coupling 9.0%, Spn MK inh 11.0 and Fluor 339 460 3.9*.
Cc1ccc(NC2=NC(c3ccco3)n3c(nc(C)cc3=O)N2)c(C)c1 (stereo not drawn) was read as Spn DPM-DC inh inactive, A340 absorber 1.05, PMK inhibit 6.0, NADH coupling 3.0%, Spn MK inh 4.0 and Fluor 339 460 1.1.
CCOC(=O)c1sc(C)c(C(=O)NCCCN2CCOCC2)c1N was read as Spn DPM-DC inh inactive, A340 absorber 1.06, PMK inhibit 4.0, NADH coupling 7.0%, Spn MK inh 4.0 and Fluor 339 460 2.26*.
For COc1ccc(C(=O)N2CCc3cc(OC)c(OC)cc3C2)cc1OC the results were Spn DPM-DC inh inactive, A340 absorber 1.07, PMK inhibit 6.0, NADH coupling 3.0%, Spn MK inh 4.0 and Fluor 339 460 1.14.
Screening COc1ccc(-c2nnc3ccc(SCC(=O)N4CCN(c5ccccc5)CC4)nn23)cc1OC returned Spn DPM-DC inh inactive, A340 absorber 0.99, PMK inhibit 16.0, NADH coupling 6.0%, Spn MK inh 1.0 and Fluor 339 460 1.11.
O=C1c2ccccc2NC2(CCCCC2)N1c1ccc(O)cc1 was read as A340 absorber 1.09, PMK inhibit 9.0, NADH coupling 9.0%, Spn MK inh 9.0 and Fluor 339 460 3.74*.
`CC1Cc2nc(SCC(=O)NCc3ccco3)n(Cc3ccccc3)c(=O)c2S1` (stereo not drawn) gave Spn DPM-DC inh inactive, A340 absorber 1.11, PMK inhibit 6.0, NADH coupling 7.0%, Spn MK inh 6.0 and Fluor 339 460 1.04.
`CCC(C)(C)NC(=O)C(OC(=O)c1ccco1)c1ccccc1OC` (stereo not drawn) gave Spn DPM-DC inh inactive, A340 absorber 1, PMK inhibit 10.0, NADH coupling 6.0%, Spn MK inh 6.0 and Fluor 339 460 1.01.
`O=C(O)C1CCN(C(=O)COc2ccc3c4c(c(=O)oc3c2)CCC4)CC1` gave Spn DPM-DC inh inactive, A340 absorber 1.07, PMK inhibit 16.0, NADH coupling 18.0%, Spn MK inh 14.0 and Fluor 339 460 3.18*.
For CCN(CCO)C(=O)C12CCC(C)(C(=O)C1)C2(C)C (stereo not drawn) the results were Spn DPM-DC inh inactive, A340 absorber 1.03, PMK inhibit 3.0, NADH coupling 3.0%, Spn MK inh 6.0 and Fluor 339 460 1.11.
`O=c1c2c(nc3c(-c4ccc(Cl)cc4)c[nH]n13)CCCC2` gave A340 absorber 1.04, PMK inhibit 1.0, NADH coupling 1.0%, Spn MK inh 0.0 and Fluor 339 460 4.12*.
For CCN(CC)S(=O)(=O)c1cc(Br)ccc1OC the results were Spn DPM-DC inh inactive, A340 absorber 1.07, PMK inhibit 0.0, NADH coupling 3.0%, Spn MK inh 9.0 and Fluor 339 460 1.08.
For Nc1nnc(-c2cc3ccccc3oc2=O)s1 the results were A340 absorber 1.04, PMK inhibit 6.0, NADH coupling 5.0%, Spn MK inh 7.0 and Fluor 339 460 3.01*.
`Nc1nc2sc3c(c2cc1C(=O)N1CCOCC1)CCCC3` gave A340 absorber 1, PMK inhibit 1.0, NADH coupling 15.0%, Spn MK inh 28.0 and Fluor 339 460 2.17*.
`Cc1cc(=O)oc2cc3c(cc12)OCCO3` gave A340 absorber 1.09, PMK inhibit 0.0, NADH coupling 2.0%, Spn MK inh 4.0 and Fluor 339 460 3.64*.
COc1c2occc2c(OC)c2c(=O)cc(C(F)(F)C(F)(F)F)oc12 was read as Spn DPM-DC inh inactive, A340 absorber 1.04, PMK inhibit 1.0, NADH coupling 3.0%, Spn MK inh 8.0 and Fluor 339 460 1.05.
Screening CSc1ccc(/C=N/n2c(C)cc(C)cc2=O)cc1 returned Spn DPM-DC inh inactive, A340 absorber 1.15, PMK inhibit 1.0, NADH coupling 0.0%, Spn MK inh 0.0 and Fluor 339 460 1.1.
Cc1nc2ccc3nc(NC(=O)c4ccc5c(c4)OCCO5)sc3c2s1 was read as Spn DPM-DC inh inactive, A340 absorber 1.04, PMK inhibit 18.0, NADH coupling 7.0%, Spn MK inh 3.0 and Fluor 339 460 3.47*.
O=C(COc1ccc2oc(-c3ccccc3)cc(=O)c2c1)NCc1ccco1 was read as A340 absorber 1.13, PMK inhibit 10.0, NADH coupling 8.0%, Spn MK inh 5.0 and Fluor 339 460 3.85*.
`CC(OC(=O)c1ccncc1)C(=O)Nc1cccc(Cl)c1` (stereo not drawn) gave Spn DPM-DC inh inactive, A340 absorber 1, PMK inhibit 3.0, NADH coupling 1.0%, Spn MK inh 0.0 and Fluor 339 460 1.12.
For CCN(CC)CCNc1ncnc2c1[nH]c1ccc(OC)cc12 the results were A340 absorber 1.05, PMK inhibit 4.0, NADH coupling 5.0%, Spn MK inh 6.0 and Fluor 339 460 2.36*.
Screening COc1ccc2c(C(F)(F)F)cc(=O)oc2c1C returned A340 absorber 1.04, PMK inhibit 3.0, NADH coupling 2.0%, Spn MK inh 11.0 and Fluor 339 460 2.93*.
For COc1cc(NS(C)(=O)=O)c(OC)cc1NC(=O)c1cccc(F)c1 the results were Spn DPM-DC inh inactive, A340 absorber 0.99, PMK inhibit 15.0, NADH coupling 8.0%, Spn MK inh 8.0 and Fluor 339 460 1.05.
Screening O=C1CCCc2c1nc(-c1ccco1)n2O returned A340 absorber 1.19, PMK inhibit 6.0, NADH coupling 5.0%, Spn MK inh 3.0 and Fluor 339 460 3.9*.
Screening CCN(CC)CCCNC(=O)c1cc(-c2ccc(Cl)c(Cl)c2)on1 returned Spn DPM-DC inh inactive, A340 absorber 0.99, PMK inhibit 14.0, NADH coupling 6.0%, Spn MK inh 3.0 and Fluor 339 460 1.07.
`COc1cccc(-c2nc(CS(=O)CC(=O)NCc3ccccc3)c(C)o2)c1` (stereo not drawn) gave Spn DPM-DC inh inactive, A340 absorber 1.03, PMK inhibit 6.0, NADH coupling 3.0%, Spn MK inh 3.0 and Fluor 339 460 0.98.
Screening CC1(C)Cc2c(C#N)c(NCCN3CCOCC3)nc(-c3ccco3)c2CO1 returned Spn DPM-DC inh inactive, A340 absorber 0.98, PMK inhibit 10.0, NADH coupling 3.0%, Spn MK inh 0.0 and Fluor 339 460 1.44.
